Compound activity as filed in PubChem BioAssay.
BRCA1 expr act: qHTS Assay to Identify Small Molecule Activators of BRCA1 Expression; actives 1.1% (n = 380,000); AID 624202, 2012; MCF7-BRCA1-FFLuc reporter, luminescence, 48 h; response scale: scaled: vehicle 0%, 10 µM genistein 100%; Potency, µM (highest dose often 46.1 µM), actives largely listed as activators; further: nearly all actives have a fitted effect of over 80% in size
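Luminescence from a BRCA1-driven firefly luciferase in MCF7 cells was read after 48 h compound exposure at 37 C. Data normalized against DMSO and a 10microM genistein activation control, then curve-fitted across the titration.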
GLP-1R inv ag: qHTS of GLP-1 Receptor Inverse Agonists (Inhibition Mode); actives 1.6% (n = 410,000); Potency, µM (titrated, usually from 38.3 µM), hits mostly inhibitors; AID 624417, 2012; HEK293 GLP-1R CRE-luciferase, luminescence, 24 h; GLP-1R form is constitutively active; further: nearly all actives have a fitted effect of over 55% in size
Target sequence (P43220 whole entry, looked up): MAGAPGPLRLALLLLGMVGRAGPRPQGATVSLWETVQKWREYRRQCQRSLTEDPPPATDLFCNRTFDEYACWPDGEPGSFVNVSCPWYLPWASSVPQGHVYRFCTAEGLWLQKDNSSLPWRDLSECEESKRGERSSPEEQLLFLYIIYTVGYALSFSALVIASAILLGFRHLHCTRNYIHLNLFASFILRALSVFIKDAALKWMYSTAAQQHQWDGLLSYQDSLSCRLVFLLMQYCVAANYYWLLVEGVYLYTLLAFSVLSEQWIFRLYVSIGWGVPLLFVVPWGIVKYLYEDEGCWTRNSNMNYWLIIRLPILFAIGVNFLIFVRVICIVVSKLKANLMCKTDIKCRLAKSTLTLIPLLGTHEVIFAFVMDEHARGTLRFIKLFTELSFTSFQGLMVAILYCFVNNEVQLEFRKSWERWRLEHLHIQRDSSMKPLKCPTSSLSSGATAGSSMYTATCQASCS
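HEK293 cells stably co-expressing constitutively active GLP-1R and a cAMP-responsive luciferase reporter were seeded in DMEM with 10% Nu serum, given compounds after 12 h, and incubated 24 h at 37 deg C. Luminescence was then read.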
GLP-1R agonist: qHTS of GLP-1 Receptor Agonists; Potency, µM (highest dose often 45.6 µM), usual class: activators; Glucagon-like peptide 1 receptor (Homo sapiens), P43220; actives 0.007% (n = 380,000); HEK293 GLP-1R CRE-luciferase, luminescence, 4-6 h; cells express a hypersensitive GLP-1R form
GLP1R cytotox: qHTS of GLP-1 Receptor Inverse Agonists: Cytotox Screen. AID 624418, 2012. HEK293 cAMP-luciferase reporter cells, luminescence, 24 h. actives 0.13% (n = 410,000). Potency, µM (doses to about 38.3 µM), most hits filed as inhibitors;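 further: loss of luciferase light is scored as toxicity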
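Cells in DMEM/10% Nu serum/1% pen-strep, 1536-well format. Pre-incubated 12 h, dosed with 23 nL compound, incubated a further 24 h. Luciferase detection, 12 min at room temp, luminescence.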
Hits are given with their value; n = inactive; u = inconclusive; x = no result given; ! = not active in a repeat; [ ] = remark or other dose. Most compounds without a hit are left out; they make up all but 2.6% or so of the library. The call rests on the fitted dose curve; in most records, active means well fitted curve in the direction sought with a large enough effect; inconclusive means small, poorly fitted or top-dose-only effect, or another doubt; inactive means no such curve, though single readings can be large; an effect the other way counts as inactive or inconclusive.

SMILES	BRCA1 expr act	GLP-1R inv ag	GLP-1R agonist	GLP1R cytotox
CCOc1ccc(/C=C\C(C)=N\O)cc1	2.82µM	n	n	n
Cc1ccc(SCC2(O)CCN(S(=O)(=O)c3ccc(Cl)cc3)CC2)cc1	n	n	n	n
Cc1cccc(-n2cc(CN3CCN(Cc4nccn4C)CC3)c(-c3cccc(F)c3)n2)c1	n	4.5µM	n	u
COC(=O)CSc1nc(N2CCCCC2)c2c(c1C#N)CCCC2	n	10µM	n	n
Cc1ccccc1C(=O)N/N=C/c1cccc2ccccc12	13µM	u	n	n
COc1ccc(Cl)cc1NC(=O)CN1C(=O)C(C)(C)c2cc(S(=O)(=O)N3CCCCC3)ccc21	x	11µM	x	n
COC(=O)c1cc(Cl)cc2c(C)c(C3(O)CCCCC3)[nH]c12	n	7.1µM	n	n
COC(=O)c1ccc(NC(=O)Cn2c(=O)oc3ccccc32)cc1	x	n	x	n
COc1ccc(C(=O)N/N=C/c2ccc(OC)c(CN3CCCc4ccccc43)c2)cc1	n	10µM	n	n
CCCSc1ncc(Cl)c(C(=O)Nc2ccc(S(=O)(=O)N3CCCC(C)C3)cc2)n1 (stereo not drawn)	x	u	x	n
Cc1c(C(=O)N(Cc2ccccc2F)C2CCS(=O)(=O)C2)oc2ccc(F)cc12 (stereo not drawn)	x	n	x	n
Cc1ccc2nc(NC(=O)Cc3cccs3)sc2c1	n	n	n	n
CCn1cc2nc(SCc3ccc(C)cc3)n(CCc3ccccc3)c(=O)c2n1	n	u	x	n
COc1ccc(Cl)cc1NC(=O)c1c(C(=O)Nc2cccc(C)c2C)sc2nc(C)cc(=O)n12	x	n	x	n
O=C(OCCN1C(=O)c2cccc3c(N4CCOCC4)ccc(c23)C1=O)c1ccc(Cl)cc1Cl	n	1.3µM	n	n
Cc1cc(Nc2ccc3c(c2)OCCO3)c2ccccc2n1	n	u	n	u
Cc1cc(C(=O)CSc2nnc(N)s2)c(C)n1C1CC1	7.94µM	n	n	n
O=C(NCC1CCCO1)C(c1cccs1)N(C(=O)c1ccc(-c2ccccc2)[nH]1)C1CCCC1 (stereo not drawn)	n	10µM	n	n
Cc1cccc(OCC(O)Cn2c(=N)n(Cc3ccccc3)c3ccccc32)c1 (stereo not drawn)	n	u	n	n
CN1c2ccccc2C(O)=C(C(=S)Nc2ccc(F)c(Cl)c2)S1(=O)=O	n	10µM	n	n
O=C(ONC1=NCCCCC1)c1cccc([N+](=O)[O-])c1	n	u	n	11.2µM
CSCCC(NC(=O)c1ccco1)C(=O)NCC(C)(C)N1CCOCC1 (stereo not drawn)	n	n	n	n
CCOC(=O)c1ccccc1NC(=O)Nc1cc2c(cc1N1CCCCC1)n(C)c(=O)n2C	n	n	n	n
NC(=O)C1CCCCc2c1[nH]c1ccc(Cl)cc21 (stereo not drawn)	n	12.6µM	n	n
Cc1ccc(NC(=O)Nc2cccc([N+](=O)[O-])c2)cc1F	n	u	n	n
SMILES	BRCA1 expr act	GLP-1R inv ag	GLP-1R agonist	GLP1R cytotox
CCCCOc1ccccc1C(=O)N(Cc1sccc1C)C1CCS(=O)(=O)C1 (stereo not drawn)	x	n	x	n
COc1cccc(CN(C)CC(O)COc2cc(Cl)ccc2Cl)c1 (stereo not drawn)	n	10µM	n	n
CCCCCCCCN1C(=O)[C@H](CC(=O)NCc2ccc(C)o2)C[C@@]2(C(=O)OC)CC(C)(C)CC=C12	x	u	x	n
COc1ccccc1N(C)S(=O)(=O)c1ccc(C(=O)OCC(=O)Nc2ccccc2F)cc1	n	n	n	n
COc1ccc(OC)c(CNS(=O)(=O)c2c(C(=O)N3CCC(C)CC3)c(C)n(C)c2C)c1	x	n	x	n
CN(C)c1cccc(F)c1C(=O)NC(=O)Nc1ccc(Cl)cc1	n	8.9µM	n	u
COc1nc(C)cc(C)c1S(=O)(=O)c1ccccc1C	n	u	n	n
CCCCCCCCN1C(=O)[C@H](CC(=O)NCCCCc2ccccc2)C[C@@]2(C(=O)OCC)CCCC=C12	n	7.1µM	n	n
Nc1nonc1-n1nnc(C(=O)N/N=C/C=C/c2ccccc2)c1CSC1=NCCS1	n	7.94µM	n	u
CN1CCC(N(C)S(=O)(=O)c2ccc(NC(=O)COc3ccc(F)cc3Cl)cc2)CC1	n	10µM	n	n
O=C(Nc1nnc([C@H]2C[C@H](O)[C@@H](CO)O2)s1)Nc1ccccc1F	n	n	n	n
C/C(N)=C(/C#N)C(=O)COC(=O)c1cc(C)n(-c2ccc(F)cc2)c1C	8.91µM	u	n	n
C=CCOc1ccc(/C=N/n2nnnc2N)cc1OC	n	n	n	n
CC(=O)c1ccc(OCCCC(=O)Nc2ccc(C)c(S(=O)(=O)N3CCCCC3)c2)cc1	n	11.2µM	n	n
Cc1cc(OCC(=O)Nc2ccccc2N2CCCCC2)ccc1C(C)C	n	n	n	n
Cc1ccc(-c2cc(C(=O)Nc3c(C(=O)c4ccc(C)c(F)c4)oc4ccccc34)no2)cc1	n	n	x	n
NC(=O)c1cccnc1Nc1cccc([N+](=O)[O-])c1	1.8µM	n[7.66 µM]	n	n[7.66 µM]
Cc1ccc(NC(=O)/C=C/c2ccco2)cc1S(=O)(=O)N1CCCCCC1	n	10µM	n	n
O=[N+]([O-])c1cc(/C=N/O)ccc1Oc1ccccc1Cl	7.08µM	u	u	n
Cc1ccc(CONC(=O)c2cccc(C)c2)cc1	8.9µM	n	n	n
CCCCCCCCCCCCCC(=O)Nc1ccc(/C=C/c2ccnc3ccccc23)cc1	n	x	x	x
CN1CCN(C(=O)C(=O)Nc2c3c(nn2-c2ccc(Cl)cc2)CSC3)CC1	x	n	x	n
CC(C)N(C(=O)c1nn(C)c2c1CSc1ccccc1-2)C1CCCCC1	n	10µM	n	n
COCc1nc(-c2ccc(-c3ccccc3)nc2OC)no1	10µM	n	n	n
O=c1[nH]c2c(s1)C(c1ccccc1)C1C3CCC(C3)C1S2 (stereo not drawn)	n	6.31µM	n	n
SMILES	BRCA1 expr act	GLP-1R inv ag	GLP-1R agonist	GLP1R cytotox
COc1ccc(C(=O)COC(=O)C2CCN(c3ccc(C(F)(F)F)cn3)CC2)c(OC)c1	n	u	n	n
CCOC(=O)c1c(NC(=O)/C=C/c2ccc(C)cc2)sc2c1CCCC2	x	n	x	n
Cc1noc(C)c1COc1cccc(C(=O)OC(C)C#N)c1 (stereo not drawn)	n	n	n	n
CCN(CC)CCNC(=O)NC(=O)c1ccc(Cl)cc1	n	n	n	n
O=c1[nH]c(COc2ccc(Br)cc2Cl)nc2ccccc12	4µM	n	n	u
CC(C)Sc1nnc(-c2c[nH]c3ccccc23)n1C	7.1µM	n	n	n
C=CC[C@H]1CC(C)=C[C@H](CC=C)N1C(=O)c1cc(COc2ccccc2SC)on1	n	8.9µM	n	n
COC(=O)c1ccc(OCCOc2ccccc2)cc1	n	n	n	n
CCc1cc2c(=O)n(-c3ccccc3)cnc2s1	17.8µM	n	n	n
O=C(NCc1ccc(F)cc1)c1ccc(CSCc2cccc(Cl)c2)o1	x	u	x	n
Cc1ccc2c(c1)-c1c(c(C(=O)N3CCN(c4cc(Cl)ccc4C)CC3)nn1C)CS2	x	n	x	n
COc1ccccc1NCc1nnc2n1CCCCC2	n	n	n	n
COc1ccccc1N(CC(=O)NCCSc1ccccc1)S(=O)(=O)c1ccccc1	n	u	n	n
CCN(c1cccc(C)c1)S(=O)(=O)c1ccc(-c2ccc(=O)[nH]n2)o1	n	n	n	n
Cn1c(C(=O)NC2CCCCC2)cc2c(=O)n3ccccc3nc21	n	n	n	n
CCOc1ccc2c(c1)c(=O)c(C(=O)c1ccc(CC)cc1)cn2CC(=O)Nc1cccc(Cl)c1	n	n	n	n
